RecA intein inh: inhibitors of M. tuberculosis RecA intein splicing; P9WHJ3; cell-free RecA intein splicing, fluorescence; inhibition, % (no concentration beside the values); hit rate 0.75% among 290,000; AID 2221; in the data active = inhibition above about 30%;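 note: 0% = vehicle wells and 100% = reference inhibitor control wells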
Target sequence (P9WHJ3 whole entry, looked up): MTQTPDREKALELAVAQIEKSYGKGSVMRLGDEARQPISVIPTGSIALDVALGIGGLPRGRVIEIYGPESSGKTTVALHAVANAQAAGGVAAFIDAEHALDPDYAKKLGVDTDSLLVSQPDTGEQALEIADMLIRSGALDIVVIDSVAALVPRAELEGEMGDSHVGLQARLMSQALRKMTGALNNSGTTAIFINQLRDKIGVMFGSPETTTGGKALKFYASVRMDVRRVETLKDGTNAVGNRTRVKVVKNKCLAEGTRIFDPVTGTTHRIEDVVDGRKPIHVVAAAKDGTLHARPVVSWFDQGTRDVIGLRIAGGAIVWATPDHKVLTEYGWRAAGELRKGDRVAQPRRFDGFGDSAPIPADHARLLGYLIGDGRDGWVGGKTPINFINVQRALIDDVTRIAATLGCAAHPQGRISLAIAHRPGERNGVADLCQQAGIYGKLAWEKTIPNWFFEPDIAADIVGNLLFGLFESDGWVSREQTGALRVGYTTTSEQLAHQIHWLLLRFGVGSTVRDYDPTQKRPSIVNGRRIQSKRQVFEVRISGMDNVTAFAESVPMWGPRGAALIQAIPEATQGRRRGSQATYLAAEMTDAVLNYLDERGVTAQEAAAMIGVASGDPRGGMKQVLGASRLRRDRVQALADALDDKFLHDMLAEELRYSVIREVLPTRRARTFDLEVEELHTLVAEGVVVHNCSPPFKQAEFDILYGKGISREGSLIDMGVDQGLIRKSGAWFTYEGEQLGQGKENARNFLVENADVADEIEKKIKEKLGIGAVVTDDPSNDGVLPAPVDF
UGM FP inh: blocks M. tuberculosis UGM enzyme; P9WIQ1; purified UGM, fluorescence polarization probe displacement; inhibition, % at 10 µM; hit rate 0.06% among 320,000; in the data active = inhibition above about 10%, passing the limit was not always enough
Mtb hypoxia inh: Mtb hypoxia fluorescent reporter inhibition. M. tuberculosis hypoxia-regulated fluorescent reporter, fluorescence. fluorescence inhibition, % (test concentration not listed). hit rate 0.1% among 300,000. AID 1159583; in the data active = fluorescence inhibition mostly above about 23%, no sharp cut-off; inactive = mostly below about 17%
Mtb bLac sens: beta-lactam sensitization of Mtb H37Rv; M. tuberculosis H37Rv growth with meropenem, percent inhibition; inhibition, % at 25 µM; AID 434955; hit rate 0.27% among 330,000;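 note: growth measured after seven days incubation then overnight dye step; 0% = bacteria only wells and 100% = bacteria with antibiotic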
Rv3671c inh: inhibitors of M. tuberculosis serine protease Rv3671c | P9WHR9 | inhibition, % at 5.96 µM | hit rate 0.048% among 320,000; in the data active = inhibition above about 38%;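 note: extracellular domain of Rv3671c used as enzyme; 0% = enzyme with DMSO and 100% = no enzyme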
GFP chromo cs: counter-screen: blocks GFP chromophore formation; shares compounds with RecA intein inh; cell-free GFP chromophore formation, fluorescence; EC50, µM; hit rate 83% among 2,100; AID 434968
Starred values were filed as active, the others as inactive; u = inconclusive; x = no result shown. Hits are enriched below; roughly 0.77% of the tested compounds scored in any of these assays. Unless noted, the rule behind the calls is not given here.

SMILES	RecA intein inh	UGM FP inh	Mtb hypoxia inh	Mtb bLac sens	Rv3671c inh	GFP chromo cs
CCN1C(=O)C2C(c3ccc(C)cc3)N3C(=O)N(c4ccccc4)C(=O)[C@@]3(Cc3ccccc3)C2C1=O (some centres not stated)	x	x	-8	x	x	x
COc1ccc(-c2ccc(C3C4C=CCC[C@@]4(C)C(=O)N3Cc3ccccc3)c(F)c2)cc1 (some centres not stated)	x	x	11	x	x	x
Cn1c(SCC(=O)NCC2CCCO2)ncc(C(=O)Nc2ccc(F)cc2)c1=O (configuration not stated)	39*	2	12	54	1	0.89*
O=C(N/N=C/c1ccc([N+](=O)[O-])o1)c1ccc(O)cc1	56*	-2	x	99	4	>38
CC1CC(=O)c2c(cc3c(-c4c(O)cc(O)c5c(O)c6c(cc45)OC(C)CC6=O)c(O)cc(O)c3c2O)O1 (configuration not stated)	96*	5	x	14	35	2.5*
Nc1ccc2cn[nH]c2c1	78*	1	x	-1	0	22*
O=C1C=C(c2ccc(C(=O)O)cc2)CC(c2ccc(Cl)cc2)C1 (configuration not stated)	x	x	5	x	x	x
COC(=O)CC1c2cc(C(F)(F)F)ccc2S(=O)(=O)N1c1ccc(N(C)C)cc1 (configuration not stated)	x	x	13	x	x	x
Cc1[nH][nH]c(=O)c1C(c1ccc(O)c(Br)c1)c1c(C)[nH][nH]c1=O	98*	1	17	-2	-3	0.46*
COc1ccc(CN2C(=O)C(Cc3ccccc3)Nc3ncnc(N4CCOCC4)c32)cc1 (configuration not stated)	0	-1	-6	-6	-13	x
CCN(c1ccccc1)S(=O)(=O)c1ccc(Cl)c(NC(=O)COC(=O)c2ccc(O)cc2)c1	4	1	1	-1	-16	x
CC(C)(C)C(O)C=Cc1ccc2c(c1)OCO2 (configuration not stated)	x	x	-7	x	x	x
CC(=O)OCCCNc1cc(Sc2ccc(C)cc2)c2nonc2c1[N+](=O)[O-]	15	4	-1	9	-3	x
COc1cc(C(c2c(C)[nH][nH]c2=O)c2c(C)[nH][nH]c2=O)ccc1OC(C)C	97*	2	15	-5	-6	0.45*
COC(=O)c1sc(-c2ccccc2)cc1NC(C)=O	-2	3	10	7	-3	x
CC(NC(=O)/C(C#N)=C/c1ccc([N+](=O)[O-])o1)c1ccccc1 (configuration not stated)	47*	0	x	100	-19	>38
CN(C)CCSc1nnc2[nH]c3ccccc3c2n1	32*	0	3	-5	3	9.4*
Cc1ccc(C(=O)NC(=Cc2cccs2)C(=O)NCCCn2ccnc2)cc1C	x	x	-1	x	x	x
O=[N+]([O-])c1cnc2ccccc2c1	0	0	0	-9	-1	x
Nc1ccccc1S(=O)(=O)NC1=NCCCCC1	30*	1	13	4	2	>38
CCCCCc1cc(=O)oc2c(C(CCN3CCCCC3)c3ccc(OC)cc3)c(OC)cc(OC)c12 (configuration not stated)	23	-2	x	100	-11	x
O=C(CCl)N(Cc1cc(=O)[nH]c2ccccc12)c1ccccc1	69*	0	x	90	1	11*
CCOC(=O)N/N=C\c1ccc(OC(=O)c2ccco2)cc1	34*	-1	x	60	4	>38
COc1ccc(C2C=CCN(S(=O)(=O)C=Cc3ccccc3)CC(=O)N2Cc2ccc(F)cc2)cc1 (configuration not stated)	x	x	-11	x	x	x
CCOC(=O)CN1C(=O)NC(c2ccccc2)C(C(=O)OC)=C1C (configuration not stated)	x	x	-2	x	x	x
COc1ccc(-n2nc(C(=O)NCC(=O)NC3CCCC(C)C3C)c3ccccc3c2=O)cc1 (configuration not stated)	1	-3	15	5	-1	x
CC(=O)NC1=NN(c2ccccc2)C(=O)C1	82*	-1	1	-4	-9	36*
Cn1nc(-c2ccc(Cl)cc2)nc2c(=O)n(C)c(=O)nc1-2	94*	5	9	u	-152	0.36*
CC1(C)Cc2ccccc2C2=NNC(=O)C2=N1	94*	-1	15	95	-14	1.1*
CCC(=O)N(Cc1cc(=O)[nH]c2ccccc12)c1ccccc1	-1	-3	20	-9	3	x
